# Data published in PubChem BioAssay (NCATS).
# Inconclusive results are not listed. Entries that show only a call come without a potency. Activity calls are given as the source filed them. Calls follow the shape of the dose curve; as a rule, active = well fitted curve in the direction sought with a large enough effect; inconclusive = small, poorly fitted or top-dose-only effect, or another doubt; inactive = no such curve, though single readings can be large; an effect the other way counts as inactive or inconclusive.
# Legend:
# [1] = qHTS of pediatric cancer cell lines to identify multiple opportunities for drug repurposing: Primary screen for OHS-50 cells (AID 1347103); also: nearly all actives have a fitted effect of over 40% in size; also: potency is read from the fitted curve at half-maximal effect
# Method in brief: (§1)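 Cells (500-1,000/well) rested 5 h, then received compounds for 48 h; metabolically active cells were measured by CellTiter-Glo luminescence. Final concentrations spanned up to 46 µM (MIPE, 11-point) or 0.59 nM-46 µM (NPC, 8-point) in primary screens, 11-point in follow-ups.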
# [2] = qHTS of pediatric cancer cell lines to identify multiple opportunities for drug repurposing: Primary screen for RD cells (AID 1347104); also: nearly all actives have a fitted effect of over 55% in size; also: potency is read from the fitted curve at half-maximal effect
# Method in brief: (§2)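 Phenotypic viability qHTS, 48 h compound exposure, CellTiter-Glo luminescence read-out; multi-concentration dosing so that potency and efficacy derive directly from the primary screen's curves.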
# [3] = qHTS of pediatric cancer cell lines to identify multiple opportunities for drug repurposing: Primary screen for MG 63 (6-TG R) cells (AID 1347105); also: nearly all actives have a fitted effect of over 50% in size; also: potency is read from the fitted curve at half-maximal effect
# Method in brief: as §2
# [4] = qHTS of pediatric cancer cell lines to identify multiple opportunities for drug repurposing: Primary screen for Rh30 cells (AID 1347107); also: series mostly up to about 46 µM; nearly all actives have a fitted effect of over 75% in size
# Method in brief: as §1
# [5] = qHTS of pediatric cancer cell lines to identify multiple opportunities for drug repurposing: Primary screen for Rh41 cells (AID 1347108); also: nearly all actives have a fitted effect of over 70% in size; also: potency is read from the fitted curve at half-maximal effect
# Method in brief: as §2
# [6] = qHTS of pediatric cancer cell lines to identify multiple opportunities for drug repurposing: Primary screen for control Hh wild type fibroblast cells (AID 1347106);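 also: series mostly up to about 46 µM; a drop in luminescence marks cytotoxicity and a rise apparent proliferation; nearly all actives have a fitted effect of over 55% in size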
# Method in brief: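 Viability after 48 h compound treatment at 37C, 500-1,000 cells/well, read as ATP luminescence with CellTiter-Glo. Primary screens used 11-point (MIPE, 0.78 nM-46 µM) or 8-point (NPC, 0.59 nM-46 µM) final concentrations; follow-up screens used 11-point dilutions.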
# [7] = qHTS of pediatric cancer cell lines to identify multiple opportunities for drug repurposing: Confirmatory screen for SK-N-MC cells (AID 1347111);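 also: potency is read from the fitted curve at half-maximal effect; cells exposed to compound for 48 h before the readout; nearly all actives have a fitted effect of over 70% in size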
# Method in brief: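 Seed 500-1,000 cells/well; rest 5 h at 37 degrees C. Pin-transfer compounds, 11-point titration. Incubate 48 h. Add CellTiter-Glo, 15 min RT, read luminescence.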
# [8] = qHTS of pediatric cancer cell lines to identify multiple opportunities for drug repurposing: Confirmatory screen for BT-12 cells (AID 1347112); also: nearly all actives have a fitted effect of over 55% in size; also: potency is read from the fitted curve at half-maximal effect
# Method in brief: as §1
# [9] = qHTS of pediatric cancer cell lines to identify multiple opportunities for drug repurposing: Confirmatory screen for TC32 cells (AID 1347118);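 also: potency is read from the fitted curve at half-maximal effect; cells exposed to compound for 48 h before the read; nearly all actives have a fitted effect of over 65% in size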
# Method in brief: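 Luminescent CellTiter-Glo read-out of metabolically active TC32 cells after 48 h compound exposure. Primary: MIPE 11-point, 0.78 nM–46 µM; NPC 8-point, 0.59 nM–46 µM. Confirmatory: 11-point dilutions.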
# [10] = qHTS of pediatric cancer cell lines to identify multiple opportunities for drug repurposing: Confirmatory screen for Rh41 cells (AID 1347123); also: potency is read from the fitted curve at half-maximal effect; nearly all actives have a fitted effect of over 60% in size
# Method in brief: as §1
# [11] = qHTS of pediatric cancer cell lines to identify multiple opportunities for drug repurposing: Confirmatory screen for RD cells (AID 1347124);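 also: potency is read from the fitted curve at half-maximal effect; cells exposed to compound for 48 h before viability readout; nearly all actives have a fitted effect of over 65% in size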
# Method in brief: as §1
# [12] = qHTS of pediatric cancer cell lines to identify multiple opportunities for drug repurposing: Confirmatory screen for DAOY cells (AID 1347114); also: nearly all actives have a fitted effect of over 65% in size; also: potency is read from the fitted curve at half-maximal effect
# Method in brief: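 Viability measured as metabolically active cells via CellTiter-Glo luminescence following 48 hours of compound exposure, 11-point dilutions in confirmatory testing. 500-1,000 cells/well plated 5 hours before dosing; controls were DMSO and 2.3 µM bortezomib.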
# [13] = qHTS of pediatric cancer cell lines to identify multiple opportunities for drug repurposing: Confirmatory screen for NB-EBc1 cells (AID 1347115);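 also: cells exposed to compound for 48 h before the viability read; nearly all actives have a fitted effect of over 45% in size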
# Method in brief: as §1
# [14] = qHTS of pediatric cancer cell lines to identify multiple opportunities for drug repurposing: Confirmatory screen for BT-37 cells (AID 1347117); also: nearly all actives have a fitted effect of over 55% in size; also: potency is read from the fitted curve at half-maximal effect
# Method in brief: as §1
# [15] = qHTS of pediatric cancer cell lines to identify multiple opportunities for drug repurposing: Confirmatory screen for NB1643 cells (AID 1347109); also: nearly all actives have a fitted effect of over 45% in size
# Method in brief: as §1
# [16] = qHTS of pediatric cancer cell lines to identify multiple opportunities for drug repurposing: Confirmatory screen for MG 63 (6-TG R) cells (AID 1347119); also: nearly all actives have a fitted effect of over 55% in size
# Method in brief: as §1
# [17] = qHTS of pediatric cancer cell lines to identify multiple opportunities for drug repurposing: Confirmatory screen for control Hh wild type fibroblast cells (AID 1347121); also: nearly all actives have a fitted effect of over 70% in size
# Method in brief: as §1
compound,measurement,setting,value
CC(C)C(C)C=CC(C)C1CCC2C3=CC=C4CC(O)CCC4(C)C3CCC21C (stereo unspecified),Potency,[1],inactive
same,Potency,[2],inactive
same,Potency,[3],inactive
same,Potency,[4],inactive
same,Potency,[5],inactive
C[N+](C)(C)CCCCCC[N+](C)(C)C,Potency,[1],inactive
same,Potency,[2],inactive
same,Potency,[3],inactive
same,Potency,[4],inactive
same,Potency,[5],inactive
CCN1CCC[C@H]1CNC(=O)c1cc(S(N)(=O)=O)ccc1OC,Potency,[1],inactive
same,Potency,[2],inactive
same,Potency,[3],inactive
same,Potency,[4],inactive
same,Potency,[5],inactive
O=c1cc(N2CCOCC2)oc2c(-c3cccc4c3sc3ccccc34)cccc12,Potency,[1],7.69 µM (active)
same,Potency,[3],14.8 µM (active)
same,Potency,[6],inactive
Clc1ccc(-c2nc3sccn3c2C=NOCc2ccc(Cl)c(Cl)c2)cc1,Potency,[1],inactive
same,Potency,[2],inactive
same,Potency,[4],inactive
CC(=O)N(C)C1(c2ccccc2)CCN(CCC[C@]2(c3ccc(Cl)c(Cl)c3)CCCN(C(=O)c3ccccc3)C2)CC1,Potency,[1],24.3 µM (active)
same,Potency,[2],18.7 µM (active)
same,Potency,[5],18.7 µM (active)
CC(C)(C)c1cc(C(=O)O)c(NC(=O)Nc2ccc3[nH]ncc3c2)s1,Potency,[1],inactive
same,Potency,[3],inactive
same,Potency,[6],inactive
C=C1C(=O)OC2C=C(C)CCC=C(C)CCC12 (stereo unspecified),Potency,[1],inactive
same,Potency,[3],inactive
same,Potency,[6],inactive
O=C(O)c1ccc(-c2cc3cccnc3c(-c3ccc4nonc4c3)n2)cc1,Potency,[1],27.3 µM (active)
same,Potency,[2],26.4 µM (active)
same,Potency,[4],inactive
same,Potency,[7],2.33 µM (active)
same,Potency,[8],4.14 µM (active)
same,Potency,[9],2.61 µM (active)
same,Potency,[10],7.37 µM (active)
same,Potency,[11],7.37 µM (active)
C=CCc1ccc(O)c(-c2ccc(O)c(CC=C)c2)c1,Potency,[1],24.3 µM (active)
same,Potency,[3],18.7 µM (active)
same,Potency,[6],inactive
COCCOC(=O)C1=C(C)NC2=C(C(=O)CC(c3ccccc3OC)C2)C1c1cccc(O)c1 (stereo unspecified),Potency,[1],19.3 µM (active)
same,Potency,[3],14.8 µM (active)
Cc1ccc([C@@H]2O[C@H](CO)[C@@H](O)[C@H](O)[C@@H]2O)cc1Cc1ccc(-c2ccc(F)cc2)s1,Potency,[1],34.3 µM (active)
same,Potency,[3],inactive
same,Potency,[6],inactive
CNC1CCC(N(Cc2cccc(-c3ccncc3)c2)C(=O)c2sc3c(F)ccc(F)c3c2Cl)CC1 (stereo unspecified),Potency,[1],24.3 µM (active)
same,Potency,[2],10.5 µM (active)
same,Potency,[3],23.5 µM (active)
same,Potency,[5],18.7 µM (active)
same,Potency,[7],11.7 µM (active)
same,Potency,[12],20.8 µM (active)
same,Potency,[13],inactive
same,Potency,[14],20.8 µM (active)
same,Potency,[9],13.1 µM (active)
same,Potency,[10],10.4 µM (active)
CC#CCn1c(N2CCC[C@@H](N)C2)nc2c1c(=O)n(Cc1nc(C)c3ccccc3n1)c(=O)n2C,Potency,[1],inactive
same,Potency,[3],inactive
same,Potency,[6],inactive
CN1CCN(CCOc2cc(OC3CCOCC3)c3c(Nc4c(Cl)ccc5c4OCO5)ncnc3c2)CC1,Potency,[1],17.2 µM (active)
same,Potency,[2],20.9 µM (active)
same,Potency,[6],inactive
COc1cccc(-c2cc(=O)c3ccccc3o2)c1N,Potency,[1],inactive
same,Potency,[2],13.2 µM (active)
same,Potency,[6],inactive
same,Potency,[4],inactive
same,Potency,[5],inactive
same,Potency,[15],inactive
same,Potency,[8],inactive
same,Potency,[12],inactive
same,Potency,[13],inactive
same,Potency,[14],inactive
same,Potency,[9],20.8 µM (active)
same,Potency,[16],inactive
same,Potency,[17],inactive
same,Potency,[11],0.465 µM (active)
